{
  "source": "PubChem BioAssay",
  "note": "Where “and” joins values, the source holds several entries; their conditions need not be identical. Equal entries are not always repeated. Calls of active or inactive are those of the source. Unless noted, no stated cut-off is given here; in the data, active means response above about 15%; inactive means the rest. Peptide text beside a SMILES is read from it.",
  "data": [
    {"target": "AP-2 complex subunit beta (Homo sapiens) (UniProt P63010)", "sequence (P63010 whole entry, looked up, one chain of several)": "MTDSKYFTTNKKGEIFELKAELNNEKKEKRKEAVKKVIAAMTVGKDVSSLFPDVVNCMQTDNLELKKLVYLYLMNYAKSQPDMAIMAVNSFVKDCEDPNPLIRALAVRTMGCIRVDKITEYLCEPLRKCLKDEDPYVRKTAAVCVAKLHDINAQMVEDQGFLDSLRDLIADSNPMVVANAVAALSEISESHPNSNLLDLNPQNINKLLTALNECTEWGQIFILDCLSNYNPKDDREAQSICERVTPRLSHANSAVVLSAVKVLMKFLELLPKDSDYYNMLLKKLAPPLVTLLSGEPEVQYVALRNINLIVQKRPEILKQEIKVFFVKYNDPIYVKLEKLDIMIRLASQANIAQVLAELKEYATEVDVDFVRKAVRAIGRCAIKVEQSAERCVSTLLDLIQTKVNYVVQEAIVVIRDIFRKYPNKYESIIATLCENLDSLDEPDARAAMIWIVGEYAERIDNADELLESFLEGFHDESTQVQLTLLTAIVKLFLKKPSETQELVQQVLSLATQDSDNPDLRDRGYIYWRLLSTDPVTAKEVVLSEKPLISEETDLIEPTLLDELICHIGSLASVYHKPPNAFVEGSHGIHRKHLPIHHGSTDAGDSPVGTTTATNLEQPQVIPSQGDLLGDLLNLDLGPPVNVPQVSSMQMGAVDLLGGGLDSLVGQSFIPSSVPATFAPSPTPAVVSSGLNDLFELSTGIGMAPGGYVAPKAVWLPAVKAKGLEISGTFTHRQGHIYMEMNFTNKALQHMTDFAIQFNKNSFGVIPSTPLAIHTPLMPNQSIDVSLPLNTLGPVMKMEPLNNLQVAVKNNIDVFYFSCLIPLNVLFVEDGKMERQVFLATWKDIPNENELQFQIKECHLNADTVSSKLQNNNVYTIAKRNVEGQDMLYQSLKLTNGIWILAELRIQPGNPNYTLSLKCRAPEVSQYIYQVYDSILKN", "assay": "inhibitors of arrestin peptide binding to AP2, pilot screen, biochemical, validation set, GST-AP2 beads, flow cytometry (AID 504541;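 active means inhibition above 54%, about 3 SD of non-fluorescent compounds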;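 further: AP2 carries R879A mutation and is captured from E. coli lysate; bead-bound FITC arrestin peptide fluorescence measuring arrestin peptide binding to AP2; 0% = DMSO wells and 100% = excess unlabeled arrestin peptide control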)", "conditions": "FITC arrestin peptide, at 10 µM, stronger effect = higher value, AP2 beta2 appendage fragment, R879A mutant", "values": [
      {"smiles": "CC(C)(C)OC(=O)N1CC(O)CC1C(=O)OCC(=O)c1ccc(Cl)cc1", "note": "(stereo not drawn)", "inhibition": "-13.3% (inactive)"},
      {"smiles": "O=C(O)c1ccc(OCCn2ccnc2)cc1", "inhibition": "-0.39% (inactive)"},
      {"smiles": "CCOc1ccc2ccccc2c1CNc1nnnn1C", "inhibition": "-1.6% (inactive)"},
      {"smiles": "COc1ccccc1N1C(=O)C2CC(C)=C(C)CC2C1=O", "note": "(stereo not drawn)", "inhibition": "-31.7% (inactive)"},
      {"smiles": "Cc1coc2c1c(C)cc1oc(=O)c(Cc3ccccc3)c(C)c12", "inhibition": "16.9% (inactive)"},
      {"smiles": "COc1cc2c3c(c1)C(C)CC(C)(C)N3C(=O)C2=O", "note": "(stereo not drawn)", "inhibition": "0.2% (inactive)"},
      {"smiles": "NS(=O)(=O)c1cc2c(cc1Cl)NCNS2(=O)=O", "inhibition": "-24.8% (inactive)"},
      {"smiles": "O=C(O)C1Cc2ccccc2CN1S(=O)(=O)c1ccccc1", "note": "(stereo not drawn)", "inhibition": "1.65% (inactive)"},
      {"smiles": "COc1cccc(C2CC(=O)C3=C(C2)Nc2ccccc2N(C(=O)CCC(=O)O)C3c2ccc(F)cc2)c1", "note": "(stereo not drawn)", "inhibition": "30.9% (inactive)"},
      {"smiles": "CCC(C(=O)Nc1ccc2c(c1)OCCO2)c1ccccc1", "note": "(stereo not drawn)", "inhibition": "3.98% (inactive)"},
      {"smiles": "COc1ccc(C2C(C(=O)c3ccco3)=C(O)C(=O)N2CC2CCCO2)cc1", "note": "(stereo not drawn)", "inhibition": "25.3% (inactive)"},
      {"smiles": "C=CCNC(=O)c1ccc(-c2cccc([N+](=O)[O-])c2)o1", "inhibition": "-25% (inactive)"},
      {"smiles": "CC12CCC(C(=O)N(CCC#N)CCC#N)(CC1=O)C2(C)C", "note": "(stereo not drawn)", "inhibition": "44.5% (inactive)"},
      {"smiles": "CC(=O)c1c(C)c(C)c2n1CCn1c(C)ccc1-2", "inhibition": "6.32% (inactive)"},
      {"smiles": "COc1cc2cc(C)nc(Cc3cccc4ccccc34)c2cc1OC", "inhibition": "8.39% (inactive)"},
      {"smiles": "Cc1oc2cc(O)cc(O)c2c(=O)c1-c1ccc2c(c1)OCCCO2", "inhibition": "21% (inactive)"},
      {"smiles": "O=CNC1CCCc2c1[nH]c1ccc(Cl)cc21", "note": "(stereo not drawn)", "inhibition": "-3.47% (inactive)"},
      {"smiles": "COc1ccc2cc(C3(C)NC(=O)NC3=O)ccc2c1", "note": "(stereo not drawn)", "inhibition": "-3.7% (inactive)"},
      {"smiles": "CC1(C)CC(=O)c2c(nc3ccccc3c2N)C1", "inhibition": "-2.7% (inactive)"},
      {"smiles": "Cc1ccccc1C(=O)Oc1ccc(Sc2ccc(O)cc2)cc1", "inhibition": "-5.67% (inactive)"},
      {"smiles": "O=C(NC1CC1)C1CCN(C2CCN(C(=O)Cc3ccc(F)cc3)CC2)CC1", "inhibition": "44.4% (inactive)"},
      {"smiles": "CCc1cc(/C(Cc2ccccn2)=N\\O)c(O)cc1O", "inhibition": "15.4% (inactive)"},
      {"smiles": "CC(=O)NC(CC(C)C)C(=O)NC(Cc1ccccc1)C(N)=O", "note": "(stereo not drawn) (Ac-Leu-Phe-NH2; configuration not given here)", "inhibition": "-15.5% (inactive)"},
      {"smiles": "CN(C)c1ccc(C(CN)c2c[nH]c3ccccc23)cc1", "note": "(stereo not drawn)", "inhibition": "33.6% (inactive)"},
      {"smiles": "CCn1cc(C(=O)O)c(=O)c2ccc(C)nc21", "inhibition": "-4.75% (inactive)"},
      {"smiles": "CN1[C@@H]2CC(OC(=O)[C@H](CO)c3ccccc3)C[C@H]1[C@@H]1O[C@@H]12", "note": "(stereo partly drawn)", "inhibition": "14.7% (inactive) and 37.8% (inactive)"},
      {"smiles": "CCOc1cc2c3c(c1)C(C)=CC(C)(C)N3C(=O)C2=O", "inhibition": "51.5% (inactive)"},
      {"smiles": "Cc1ccc(C)c(OCCCC(C)(C)C(=O)O)c1", "inhibition": "-6.6% (inactive)"},
      {"smiles": "CC1(C)C(=O)OC(C(=O)c2ccc(Cl)cc2)C(C)(C)C1=O", "note": "(stereo not drawn)", "inhibition": "-10.6% (inactive)"},
      {"smiles": "CC1(CC(=O)Nc2ccccc2)NC(=S)N(c2ccccc2)N1", "note": "(stereo not drawn)", "inhibition": "-4.29% (inactive)"},
      {"smiles": "COc1cc2c(cc1OC)C(C)=NC1(CCCCC1)C2", "inhibition": "20.9% (inactive)"},
      {"smiles": "Cc1occc(=O)c1O", "inhibition": "-5.01% (inactive)"},
      {"smiles": "COC1CCN(Cc2cn(Cc3ccccc3)nc2-c2cc3ccccc3o2)CC1", "inhibition": "9.94% (inactive)"},
      {"smiles": "COc1cccc2c(O)cc(=O)n(C)c12", "inhibition": "25% (inactive)"},
      {"smiles": "CCN1C(=O)C(CC(=O)Nc2ccc(F)cc2)N(Cc2ccco2)C1=S", "note": "(stereo not drawn)", "inhibition": "-8.85% (inactive)"},
      {"smiles": "O=C(Cc1ccccc1[N+](=O)[O-])NCc1ccncc1", "inhibition": "-3.75% (inactive)"},
      {"smiles": "O=C1CC2(CCCC2)CC(=O)N1CCCCN1CCN(c2ncccn2)CC1", "inhibition": "-0.56% (inactive)"},
      {"smiles": "CCC(=O)c1ccc(OCc2ccc(C(=O)OC)cc2)cc1", "inhibition": "10.4% (inactive)"},
      {"smiles": "COc1cccc(NC(=O)C2CC(=O)OC23CCOC(C)(C)C3)c1", "note": "(stereo not drawn)", "inhibition": "0.76% (inactive)"}
    ]},
    {"test_system": "not listed separately", "assay": "yeast V-ATPase proton transport modulators, S. cerevisiae, pHLuorin, HTS validation (AID 504600);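 further: plate controls were DMSO for no effect and reference compound for full effect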", "conditions": "S. cerevisiae pHLuorin cytosolic pH, at 10 µM, stronger effect = higher value", "values": [
      {"smiles": "CC(C)(C)OC(=O)N1CC(O)CC1C(=O)OCC(=O)c1ccc(Cl)cc1", "note": "(stereo not drawn)", "response": "2.73% (inactive)"},
      {"smiles": "O=C(O)c1ccc(OCCn2ccnc2)cc1", "response": "2.25% (inactive)"},
      {"smiles": "CCOc1ccc2ccccc2c1CNc1nnnn1C", "response": "1.46% (inactive)"},
      {"smiles": "COc1ccccc1N1C(=O)C2CC(C)=C(C)CC2C1=O", "note": "(stereo not drawn)", "response": "2.17% (inactive)"},
      {"smiles": "Cc1coc2c1c(C)cc1oc(=O)c(Cc3ccccc3)c(C)c12", "response": "18.1% (active)"},
      {"smiles": "COc1cc2c3c(c1)C(C)CC(C)(C)N3C(=O)C2=O", "note": "(stereo not drawn)", "response": "1.61% (inactive)"},
      {"smiles": "NS(=O)(=O)c1cc2c(cc1Cl)NCNS2(=O)=O", "response": "0.56% (inactive)"},
      {"smiles": "O=C(O)C1Cc2ccccc2CN1S(=O)(=O)c1ccccc1", "note": "(stereo not drawn)", "response": "1.38% (inactive)"},
      {"smiles": "COc1cccc(C2CC(=O)C3=C(C2)Nc2ccccc2N(C(=O)CCC(=O)O)C3c2ccc(F)cc2)c1", "note": "(stereo not drawn)", "response": "-2.19% (inactive)"},
      {"smiles": "CCC(C(=O)Nc1ccc2c(c1)OCCO2)c1ccccc1", "note": "(stereo not drawn)", "response": "-0.08% (inactive)"},
      {"smiles": "COc1ccc(C2C(C(=O)c3ccco3)=C(O)C(=O)N2CC2CCCO2)cc1", "note": "(stereo not drawn)", "response": "-4.81% (inactive)"},
      {"smiles": "C=CCNC(=O)c1ccc(-c2cccc([N+](=O)[O-])c2)o1", "response": "-0.55% (inactive)"},
      {"smiles": "CC12CCC(C(=O)N(CCC#N)CCC#N)(CC1=O)C2(C)C", "note": "(stereo not drawn)", "response": "0.52% (inactive)"},
      {"smiles": "CC(=O)c1c(C)c(C)c2n1CCn1c(C)ccc1-2", "response": "-6.83% (inactive)"},
      {"smiles": "COc1cc2cc(C)nc(Cc3cccc4ccccc34)c2cc1OC", "response": "-0.08% (inactive)"},
      {"smiles": "Cc1oc2cc(O)cc(O)c2c(=O)c1-c1ccc2c(c1)OCCCO2", "response": "0.59% (inactive)"},
      {"smiles": "O=CNC1CCCc2c1[nH]c1ccc(Cl)cc21", "note": "(stereo not drawn)", "response": "0.49% (inactive)"},
      {"smiles": "COc1ccc2cc(C3(C)NC(=O)NC3=O)ccc2c1", "note": "(stereo not drawn)", "response": "-5.94% (inactive)"},
      {"smiles": "CC1(C)CC(=O)c2c(nc3ccccc3c2N)C1", "response": "-3.81% (inactive)"},
      {"smiles": "Cc1ccccc1C(=O)Oc1ccc(Sc2ccc(O)cc2)cc1", "response": "1.54% (inactive)"},
      {"smiles": "O=C(NC1CC1)C1CCN(C2CCN(C(=O)Cc3ccc(F)cc3)CC2)CC1", "response": "-9.52% (inactive)"},
      {"smiles": "CCc1cc(/C(Cc2ccccn2)=N\\O)c(O)cc1O", "response": "2.25% (inactive)"},
      {"smiles": "CC(=O)NC(CC(C)C)C(=O)NC(Cc1ccccc1)C(N)=O", "note": "(stereo not drawn) (Ac-Leu-Phe-NH2; configuration not given here)", "response": "-1.63% (inactive)"},
      {"smiles": "CN(C)c1ccc(C(CN)c2c[nH]c3ccccc23)cc1", "note": "(stereo not drawn)", "response": "-9.67% (inactive)"},
      {"smiles": "CCn1cc(C(=O)O)c(=O)c2ccc(C)nc21", "response": "-3.3% (inactive)"},
      {"smiles": "CN1[C@@H]2CC(OC(=O)[C@H](CO)c3ccccc3)C[C@H]1[C@@H]1O[C@@H]12", "note": "(stereo partly drawn)", "response": "-8.23% (inactive) and -3.95% (inactive)"},
      {"smiles": "CCOc1cc2c3c(c1)C(C)=CC(C)(C)N3C(=O)C2=O", "response": "-5.76% (inactive)"},
      {"smiles": "Cc1ccc(C)c(OCCCC(C)(C)C(=O)O)c1", "response": "4.38% (inactive)"},
      {"smiles": "CC1(C)C(=O)OC(C(=O)c2ccc(Cl)cc2)C(C)(C)C1=O", "note": "(stereo not drawn)", "response": "-4.25% (inactive)"},
      {"smiles": "CC1(CC(=O)Nc2ccccc2)NC(=S)N(c2ccccc2)N1", "note": "(stereo not drawn)", "response": "-0.03% (inactive)"},
      {"smiles": "COc1cc2c(cc1OC)C(C)=NC1(CCCCC1)C2", "response": "8.37% (inactive)"},
      {"smiles": "Cc1occc(=O)c1O", "response": "-1.14% (inactive)"},
      {"smiles": "COC1CCN(Cc2cn(Cc3ccccc3)nc2-c2cc3ccccc3o2)CC1", "response": "-0.82% (inactive)"},
      {"smiles": "COc1cccc2c(O)cc(=O)n(C)c12", "response": "-5.16% (inactive)"},
      {"smiles": "CCN1C(=O)C(CC(=O)Nc2ccc(F)cc2)N(Cc2ccco2)C1=S", "note": "(stereo not drawn)", "response": "1.67% (inactive)"},
      {"smiles": "O=C(Cc1ccccc1[N+](=O)[O-])NCc1ccncc1", "response": "-1.46% (inactive)"},
      {"smiles": "O=C1CC2(CCCC2)CC(=O)N1CCCCN1CCN(c2ncccn2)CC1", "response": "2.1% (inactive)"},
      {"smiles": "CCC(=O)c1ccc(OCc2ccc(C(=O)OC)cc2)cc1", "response": "23.8% (active)"},
      {"smiles": "COc1cccc(NC(=O)C2CC(=O)OC23CCOC(C)(C)C3)c1", "note": "(stereo not drawn)", "response": "-0.08% (inactive)"}
    ]}
  ]
}
